Screens (PubChem)
Pol iota inh: qHTS for Inhibitors of Polymerase Iota | 390,000 compounds, 1% hits | Pol iota fluorescent replication assay, 10 min | Potency, µM (series often up to 115 µM), inactives show at the highest dose activity, negative = inhibition, most hits filed as inhibitors | DNA polymerase iota (Homo sapiens), Q9UNA4 | AID 588590, 2011; also: potency is read from the fitted curve at half-maximal effect
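Fluorescent replication assay read twice, at 0 min and 10 min after adding 50 nM (final) substrate. Enzyme (10 nM) and compounds were first incubated 15 min at room temperature; enzyme-free buffer wells were negative controls.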
PI5P4K alpha inh: qHTS for Inhibitors of phosphatidylinositol 5-phosphate 4-kinase (PI5P4K) | Phosphatidylinositol 5-phosphate 4-kinase type-2 alpha (Homo sapiens), P48426 | PI5P4Kalpha enzyme, ADP-Glo luminescence, 60 min; active compounds read low | max response, % | 330,000 compounds, 1.2% hits | AID 652105, 2013; active = max response of -50% or lower; inconclusive = between -30% and -50%; inactive = -30% or higher; also: value at the top dose of about 77 µM; % is scaled to controls: 0 for no effect and ±100 for the full control effect
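Luminescence from ADP-Glo served as readout of PI5P4Kalpha activity in a qHTS format. Reaction: enzyme, substrate, compound, ATP at 5 microM final, 60 min at RT.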
Pol kappa inh: qHTS for Inhibitors of Polymerase Kappa | 400,000 compounds, 0.53% hits | DNA polymerase kappa (Homo sapiens), Q9UBT6 | AID 588579, 2011 | purified Pol kappa, fluorescent DNA synthesis assay, 10 min | Potency, µM (highest dose often 107 µM), without a hit: at the highest dose activity, negative = inhibition, usual class: inhibitors; also: potency is read from the fitted curve at half-maximal effect; % is scaled to controls: 0 for no effect and ±100 for the full control effect
Target sequence (Q9UBT6 whole entry, looked up): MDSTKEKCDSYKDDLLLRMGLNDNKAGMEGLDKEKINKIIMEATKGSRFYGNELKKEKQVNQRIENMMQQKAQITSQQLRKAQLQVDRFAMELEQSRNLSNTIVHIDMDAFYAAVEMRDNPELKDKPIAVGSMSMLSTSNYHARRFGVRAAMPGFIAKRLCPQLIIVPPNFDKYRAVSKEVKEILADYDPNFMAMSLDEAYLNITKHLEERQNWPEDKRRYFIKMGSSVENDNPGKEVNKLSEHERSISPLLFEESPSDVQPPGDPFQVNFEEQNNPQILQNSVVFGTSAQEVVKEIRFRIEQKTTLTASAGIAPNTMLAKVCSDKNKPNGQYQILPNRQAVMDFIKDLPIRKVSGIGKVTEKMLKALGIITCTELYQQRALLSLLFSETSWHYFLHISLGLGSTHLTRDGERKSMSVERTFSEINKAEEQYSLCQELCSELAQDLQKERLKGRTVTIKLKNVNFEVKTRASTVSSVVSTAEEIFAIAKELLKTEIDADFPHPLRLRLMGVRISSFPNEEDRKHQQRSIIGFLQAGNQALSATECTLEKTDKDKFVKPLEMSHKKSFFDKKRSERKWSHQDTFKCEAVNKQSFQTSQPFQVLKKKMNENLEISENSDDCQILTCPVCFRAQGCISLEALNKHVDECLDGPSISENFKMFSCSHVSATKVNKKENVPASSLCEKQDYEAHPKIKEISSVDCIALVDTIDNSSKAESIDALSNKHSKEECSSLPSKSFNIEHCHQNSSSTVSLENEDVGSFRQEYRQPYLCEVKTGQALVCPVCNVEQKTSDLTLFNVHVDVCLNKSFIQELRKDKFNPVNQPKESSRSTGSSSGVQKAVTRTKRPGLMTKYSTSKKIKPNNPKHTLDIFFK
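Kinetic fluorescence screen: compound preincubated 15 min RT with 10 nM enzyme; 50 nM substrate (final) initiates; reads at 0/10 min.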
WRN helicase inh: qHTS for Inhibitors of WRN Helicase. Bifunctional 3'-5' exonuclease/ATP-dependent helicase WRN (Homo sapiens), Q14191. Potency, µM (highest dose often 114 µM), without a hit: at the top dose activity change, negative = inhibition, usual class: inhibitors. WRN helicase unwinding, fluorescent forked duplex, kinetic. 360,000 compounds, 0.46% hits; also: potency is read from the fitted curve at half-maximal effect; % is scaled to controls: 0 for no effect and ±100 for the full control effect; nearly all actives have a fitted effect of over 55% in size
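Enzyme (20 nM final) and test compound sit together 15 min at room temperature before substrate addition. Substrate is a single-forked duplex oligonucleotide (100 nM) labelled with fluorophore and quencher, with 2 mM ATP; helicase unwinding raises red fluorescence, read kinetically.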
POLH inh: qHTS for Inhibitors of Polymerase Eta. DNA polymerase eta (Homo sapiens), Q9Y253. recombinant Pol eta, fluorescent DNA replication assay. Potency, µM (series often up to 114 µM), for inactives: at the top dose activity change, negative = inhibition, actives largely listed as inhibitors. 390,000 compounds, 1.2% hits; also: potency is read from the fitted curve at half-maximal effect; % is scaled to controls: 0 for no effect and ±100 for the full control effect
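Pol eta (10 nM) was preincubated with compounds for 15 min at room temperature, after which fluorescent replication substrate (50 nM final) was added to start the reaction. Fluorescence was read kinetically at 0 and 10 min.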
Pol beta inh: qHTS Assay for Inhibitors of DNA Polymerase Beta | P06746 | Pol beta primer extension/strand displacement, fluorescence kinetic | Potency, µM (titrated, usually from 114 µM), for inactives: top-dose activity change, negative = inhibition, usual class: inhibitors | 340,000 compounds, 1.3% hits | AID 485314, 2010; also: potency is read from the fitted curve at half-maximal effect; % is scaled to controls: 0 for no effect and ±100 for the full control effect
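Enzyme-only controls used 10 nM Pol beta; buffer lacking enzyme served as negative control. Compound preincubated 15 min, then 50 nM substrate added; 0 and 10 min reads at room temperature.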
Active calls of the source: *; [ ] = another dose, or the depositor's remark. Rows were chosen to be rich in hits. Some 2.8% of all compounds tested hit in one or more screens of this group. Unless noted, calls follow the shape of the dose curve; as a rule, active = well fitted curve in the direction sought with a large enough effect; inconclusive = small, poorly fitted or top-dose-only effect, or another doubt; inactive = no such curve, though single readings can be large; an effect the other way counts as inactive or inconclusive.

Screening CCOC(=O)C1CCN(S(=O)(=O)c2ccc(N3CCCCS3(=O)=O)cc2)CC1 returned Pol iota inh 20%, Pol kappa inh -1%[60.1 µM], POLH inh -8% and Pol beta inh 8%.
O=C(C[n+]1ccccc1Br)c1ccc(F)cc1 was read as Pol iota inh 15% and Pol kappa inh 8%.
O=C(NC(=S)Nc1ccc2c(c1)OCCO2)c1ccccc1F was read as Pol iota inh -12%, PI5P4K alpha inh 4, Pol kappa inh 3%, WRN helicase inh 0%, POLH inh -13% and Pol beta inh 11%.
CCOC(=O)C1=C(Cc2ccc(Cl)cc2)C(=O)c2ccccc2C1=O was read as Pol iota inh 14µM*, Pol kappa inh 8%, WRN helicase inh 35µM*, POLH inh -28% and Pol beta inh 10%.
`O=C(Nc1nnc(S(=O)(=O)N2CCCCC2)s1)c1cccc(Br)c1` gave Pol iota inh inconclusive, PI5P4K alpha inh -8, Pol kappa inh -17%, WRN helicase inh -6%, POLH inh 45µM* and Pol beta inh -19%.
CC(/C=N/n1c(-c2ccc(Cl)cc2)n[nH]c1=S)=C\c1ccco1 was read as Pol iota inh inconclusive, PI5P4K alpha inh inconclusive, Pol kappa inh inconclusive, WRN helicase inh -12%[11.6 µM], POLH inh 18µM* and Pol beta inh inconclusive.
`N#CC1=C(N)Oc2n[nH]c(-c3cccs3)c2C1c1cccs1` (stereo not drawn) gave Pol iota inh 22%, PI5P4K alpha inh -53*, Pol kappa inh -7%, WRN helicase inh -21%[57.1 µM], POLH inh -15% and Pol beta inh -7%.
CC(C)(C)n1ncc2c(=O)n(Cc3ccc(F)cc3F)cnc21 was read as Pol iota inh -20% and Pol kappa inh -1%.
Cc1ccc(/C=C2\SC(=S)N(CC3CCCO3)C2=O)o1 (stereo not drawn) was read as Pol iota inh inconclusive, PI5P4K alpha inh inconclusive, Pol kappa inh inconclusive, WRN helicase inh -1%[11.6 µM], POLH inh inconclusive and Pol beta inh 20µM*.
O=C(N/N=C/c1ccco1)c1cc(-c2ccc(Cl)s2)[nH]n1 was read as Pol iota inh inconclusive, PI5P4K alpha inh -22, Pol kappa inh -29%, WRN helicase inh -16%, POLH inh -9% and Pol beta inh inconclusive.
For O=C(Nc1ccnn1C1CCN(Cc2ccn[nH]2)CC1)c1ccccc1 the results were Pol iota inh 18%, PI5P4K alpha inh 5, Pol kappa inh -3%, WRN helicase inh -22%, POLH inh -12% and Pol beta inh 3%.
`CCCCC(CCC(=O)NNC(=O)Cc1ccccc1)C(=O)O` (stereo not drawn) gave Pol iota inh 9%, PI5P4K alpha inh 3, Pol kappa inh -16%, WRN helicase inh -11%, POLH inh -11% and Pol beta inh 6%.
`Cc1ccc(CCNC(=O)c2c(C)oc3ncn(CC(C)C)c(=O)c23)cc1` gave Pol iota inh -6%, Pol kappa inh -8%, POLH inh -1% and Pol beta inh -27%.
CC1=CC(C)C(=O)N(C)C(C)=C1 (stereo not drawn) was read as PI5P4K alpha inh -10, WRN helicase inh 3% and POLH inh -8%.
For CN(Cc1ccccc1)C(=O)c1ccco1 the results were Pol iota inh 38%, PI5P4K alpha inh 4, Pol kappa inh 5%, WRN helicase inh -2%, POLH inh -16% and Pol beta inh 2%.
COC(=O)c1ccc(NC(=O)c2cccc(NC(=O)c3ccccc3)c2)cc1 was read as Pol iota inh 15%, PI5P4K alpha inh 3, Pol kappa inh -4%, WRN helicase inh 15%, POLH inh 0% and Pol beta inh 0%.
`Cc1cc(=O)oc2cc(Oc3ccc([N+](=O)[O-])cc3[N+](=O)[O-])ccc12` gave Pol iota inh 79µM*, PI5P4K alpha inh 3, Pol kappa inh -8%, WRN helicase inh -35%[11.6 µM], POLH inh inconclusive and Pol beta inh -4%.
CC1=C(C(=O)OCc2ccccc2)C(c2ccc(Cl)cc2)NC(=O)N1CCCC(=O)O (stereo not drawn) was read as Pol iota inh -14%, PI5P4K alpha inh -100*, Pol kappa inh 7%, WRN helicase inh -11%, POLH inh -10% and Pol beta inh 31%.
Screening CCCCN(C)c1ncnc2c1cnn2-c1cccc(Cl)c1 returned Pol iota inh 10%, Pol kappa inh -6%[60.1 µM], POLH inh -15% and Pol beta inh -13%.
For O=C(/C=C/c1ccccc1)Nc1cc(NC(=O)/C=C/c2ccccc2)cc(C(=O)O)c1 the results were Pol iota inh 12%, PI5P4K alpha inh -56*, Pol kappa inh -3%, WRN helicase inh -7%[11.6 µM], POLH inh 50µM* and Pol beta inh -22%.
Cn1c(CCNC(=O)C2CCCCC2)nc2cc(NC(=O)c3cccs3)ccc21 was read as Pol iota inh 89%, PI5P4K alpha inh -4, Pol kappa inh 1%, WRN helicase inh -12%, POLH inh 3% and Pol beta inh 40µM*.
`Cc1cc(NC(=O)CN2CCC(C)CC2)nc2c1c(=O)oc1ccccc12` gave Pol iota inh inconclusive, Pol kappa inh 89µM*, POLH inh -17% and Pol beta inh -1%.
`COc1cccc(C2C3=C(CC(C)(C)CC3=O)Nc3cc(OC)c(OC)cc32)c1` (stereo not drawn) gave Pol iota inh 60%, PI5P4K alpha inh -1, Pol kappa inh -2%, WRN helicase inh 0%, POLH inh -18% and Pol beta inh -2%.
`COc1ccccc1NC(=O)CSc1nc(-c2ccc(C(C)(C)C)cc2)c(C#N)c(=O)[nH]1` gave Pol iota inh -29%, Pol kappa inh -20% and Pol beta inh 79µM*.
Screening CCCCN1C(=O)c2[nH]nc(-c3ccccc3O)c2C1c1ccc(C(C)(C)C)cc1 (stereo not drawn) returned Pol iota inh 7%, Pol kappa inh 7%, POLH inh -24% and Pol beta inh inconclusive.
O=c1c2c(nc3cc(-c4ccccc4Cl)[nH]n13)CCS2 was read as Pol iota inh -8%, PI5P4K alpha inh -7, Pol kappa inh -16%, WRN helicase inh -12%, POLH inh 0% and Pol beta inh 35µM*.
